The values that follow come from the supplement of paper PMC10849652.

The full data set covers some 7,900 targets. This sample favours those with a hit. About 0.6% of all pairs of compound and target were hits. Values without a mark were called inactive.

Sequence of UniProt P54922 (P54922 whole entry, looked up): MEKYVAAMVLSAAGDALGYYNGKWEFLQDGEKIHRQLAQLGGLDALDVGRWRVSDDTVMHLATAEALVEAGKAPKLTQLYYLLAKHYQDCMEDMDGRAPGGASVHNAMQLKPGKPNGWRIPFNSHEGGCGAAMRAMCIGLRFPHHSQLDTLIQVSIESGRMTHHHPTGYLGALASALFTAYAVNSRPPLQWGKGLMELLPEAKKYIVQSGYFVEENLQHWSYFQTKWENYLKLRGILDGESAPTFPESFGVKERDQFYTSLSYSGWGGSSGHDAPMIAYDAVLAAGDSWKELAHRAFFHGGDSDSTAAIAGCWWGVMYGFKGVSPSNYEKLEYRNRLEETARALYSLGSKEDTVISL
Sequence of UniProt Q96G97 (Q96G97 whole entry, looked up): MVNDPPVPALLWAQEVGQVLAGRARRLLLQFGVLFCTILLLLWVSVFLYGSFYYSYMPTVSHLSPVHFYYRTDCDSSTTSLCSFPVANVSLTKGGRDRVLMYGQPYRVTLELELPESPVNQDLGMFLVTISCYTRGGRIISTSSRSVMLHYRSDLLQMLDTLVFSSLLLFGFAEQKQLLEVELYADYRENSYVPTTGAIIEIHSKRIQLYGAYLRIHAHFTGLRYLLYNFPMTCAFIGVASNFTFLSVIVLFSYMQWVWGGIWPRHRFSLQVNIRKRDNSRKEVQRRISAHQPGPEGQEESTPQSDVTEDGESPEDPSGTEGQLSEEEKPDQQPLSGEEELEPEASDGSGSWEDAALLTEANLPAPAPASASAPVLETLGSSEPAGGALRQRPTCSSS
Sequence of UniProt Q8NFV4 (Q8NFV4 whole entry, looked up): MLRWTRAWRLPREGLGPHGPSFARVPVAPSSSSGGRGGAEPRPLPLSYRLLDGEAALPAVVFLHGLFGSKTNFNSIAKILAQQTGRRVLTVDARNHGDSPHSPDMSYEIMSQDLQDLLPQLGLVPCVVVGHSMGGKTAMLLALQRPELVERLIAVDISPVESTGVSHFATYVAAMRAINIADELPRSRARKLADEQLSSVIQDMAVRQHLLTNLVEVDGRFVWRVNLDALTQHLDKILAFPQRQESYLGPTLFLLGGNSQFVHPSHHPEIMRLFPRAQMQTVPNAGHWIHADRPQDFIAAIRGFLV
Sequence of UniProt P25440 (P25440 whole entry, looked up): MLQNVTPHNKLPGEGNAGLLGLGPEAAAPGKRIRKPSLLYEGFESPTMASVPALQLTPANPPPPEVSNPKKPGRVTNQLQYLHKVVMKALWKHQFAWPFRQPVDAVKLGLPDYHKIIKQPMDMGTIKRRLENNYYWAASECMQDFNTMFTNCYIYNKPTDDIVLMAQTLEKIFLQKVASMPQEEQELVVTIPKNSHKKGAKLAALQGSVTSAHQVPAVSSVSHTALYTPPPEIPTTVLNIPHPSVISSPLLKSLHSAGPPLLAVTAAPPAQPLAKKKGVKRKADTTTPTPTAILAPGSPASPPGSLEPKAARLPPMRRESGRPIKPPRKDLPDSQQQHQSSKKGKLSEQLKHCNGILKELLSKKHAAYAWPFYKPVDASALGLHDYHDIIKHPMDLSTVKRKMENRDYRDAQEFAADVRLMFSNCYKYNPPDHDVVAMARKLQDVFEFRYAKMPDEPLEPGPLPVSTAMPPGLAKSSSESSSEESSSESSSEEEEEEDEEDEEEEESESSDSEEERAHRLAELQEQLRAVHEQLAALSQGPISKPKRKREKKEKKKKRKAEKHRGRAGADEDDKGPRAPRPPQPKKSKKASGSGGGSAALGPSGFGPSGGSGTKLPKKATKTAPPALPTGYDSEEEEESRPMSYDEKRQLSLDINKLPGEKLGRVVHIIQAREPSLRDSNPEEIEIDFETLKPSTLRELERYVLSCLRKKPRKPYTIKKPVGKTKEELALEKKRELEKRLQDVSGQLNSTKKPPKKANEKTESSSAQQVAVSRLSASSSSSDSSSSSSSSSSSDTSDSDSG
Sequence of UniProt Q9UKU0 (Q9UKU0 whole entry, looked up): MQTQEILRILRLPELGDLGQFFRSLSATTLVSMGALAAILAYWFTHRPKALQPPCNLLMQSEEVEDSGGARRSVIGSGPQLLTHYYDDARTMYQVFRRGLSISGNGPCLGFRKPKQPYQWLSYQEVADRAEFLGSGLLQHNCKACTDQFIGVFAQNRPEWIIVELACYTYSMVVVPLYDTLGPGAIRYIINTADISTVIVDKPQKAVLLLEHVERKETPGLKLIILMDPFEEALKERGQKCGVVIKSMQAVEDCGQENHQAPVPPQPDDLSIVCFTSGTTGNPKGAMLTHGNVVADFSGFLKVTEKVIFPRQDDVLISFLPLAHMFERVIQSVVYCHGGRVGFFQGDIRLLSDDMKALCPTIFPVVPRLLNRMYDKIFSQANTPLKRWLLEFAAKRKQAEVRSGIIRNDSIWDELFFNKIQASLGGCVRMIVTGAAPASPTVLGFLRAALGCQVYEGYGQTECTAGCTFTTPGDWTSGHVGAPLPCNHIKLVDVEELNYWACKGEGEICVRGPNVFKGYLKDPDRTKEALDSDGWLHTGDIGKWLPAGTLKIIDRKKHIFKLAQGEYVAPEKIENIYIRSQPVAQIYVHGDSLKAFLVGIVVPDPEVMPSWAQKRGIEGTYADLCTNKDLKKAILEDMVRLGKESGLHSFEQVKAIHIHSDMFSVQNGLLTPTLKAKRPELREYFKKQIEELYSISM
Sequence of UniProt Q14CW9 (Q14CW9 whole entry, looked up): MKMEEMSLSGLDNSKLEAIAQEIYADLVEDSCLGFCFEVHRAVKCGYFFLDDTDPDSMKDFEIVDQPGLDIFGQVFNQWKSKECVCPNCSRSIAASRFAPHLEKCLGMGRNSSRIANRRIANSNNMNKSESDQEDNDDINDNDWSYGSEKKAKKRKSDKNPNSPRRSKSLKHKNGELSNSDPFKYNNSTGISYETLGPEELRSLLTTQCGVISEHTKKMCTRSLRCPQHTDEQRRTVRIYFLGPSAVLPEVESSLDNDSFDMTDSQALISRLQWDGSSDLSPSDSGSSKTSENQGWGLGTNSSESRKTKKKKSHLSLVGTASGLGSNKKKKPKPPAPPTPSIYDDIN
Sequence of UniProt P42331 (P42331 whole entry, looked up): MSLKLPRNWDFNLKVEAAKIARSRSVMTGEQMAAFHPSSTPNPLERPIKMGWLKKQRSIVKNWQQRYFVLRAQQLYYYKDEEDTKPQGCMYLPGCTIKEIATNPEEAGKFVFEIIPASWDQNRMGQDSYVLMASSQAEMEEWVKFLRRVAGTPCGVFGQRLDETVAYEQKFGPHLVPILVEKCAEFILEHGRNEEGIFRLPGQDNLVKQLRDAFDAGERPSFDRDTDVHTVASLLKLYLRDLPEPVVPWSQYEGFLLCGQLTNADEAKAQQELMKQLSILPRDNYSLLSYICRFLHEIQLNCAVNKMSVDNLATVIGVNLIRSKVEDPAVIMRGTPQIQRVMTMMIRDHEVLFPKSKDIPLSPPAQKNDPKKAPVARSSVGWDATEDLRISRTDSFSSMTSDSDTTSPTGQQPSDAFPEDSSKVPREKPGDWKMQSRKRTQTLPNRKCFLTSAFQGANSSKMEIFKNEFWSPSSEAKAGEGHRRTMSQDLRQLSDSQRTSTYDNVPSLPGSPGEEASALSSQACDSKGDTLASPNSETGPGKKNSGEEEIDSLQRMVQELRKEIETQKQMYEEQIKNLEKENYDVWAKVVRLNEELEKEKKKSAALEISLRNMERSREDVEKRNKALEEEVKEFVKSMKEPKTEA
Sequence of UniProt Q9H0E9 (Q9H0E9 whole entry, looked up): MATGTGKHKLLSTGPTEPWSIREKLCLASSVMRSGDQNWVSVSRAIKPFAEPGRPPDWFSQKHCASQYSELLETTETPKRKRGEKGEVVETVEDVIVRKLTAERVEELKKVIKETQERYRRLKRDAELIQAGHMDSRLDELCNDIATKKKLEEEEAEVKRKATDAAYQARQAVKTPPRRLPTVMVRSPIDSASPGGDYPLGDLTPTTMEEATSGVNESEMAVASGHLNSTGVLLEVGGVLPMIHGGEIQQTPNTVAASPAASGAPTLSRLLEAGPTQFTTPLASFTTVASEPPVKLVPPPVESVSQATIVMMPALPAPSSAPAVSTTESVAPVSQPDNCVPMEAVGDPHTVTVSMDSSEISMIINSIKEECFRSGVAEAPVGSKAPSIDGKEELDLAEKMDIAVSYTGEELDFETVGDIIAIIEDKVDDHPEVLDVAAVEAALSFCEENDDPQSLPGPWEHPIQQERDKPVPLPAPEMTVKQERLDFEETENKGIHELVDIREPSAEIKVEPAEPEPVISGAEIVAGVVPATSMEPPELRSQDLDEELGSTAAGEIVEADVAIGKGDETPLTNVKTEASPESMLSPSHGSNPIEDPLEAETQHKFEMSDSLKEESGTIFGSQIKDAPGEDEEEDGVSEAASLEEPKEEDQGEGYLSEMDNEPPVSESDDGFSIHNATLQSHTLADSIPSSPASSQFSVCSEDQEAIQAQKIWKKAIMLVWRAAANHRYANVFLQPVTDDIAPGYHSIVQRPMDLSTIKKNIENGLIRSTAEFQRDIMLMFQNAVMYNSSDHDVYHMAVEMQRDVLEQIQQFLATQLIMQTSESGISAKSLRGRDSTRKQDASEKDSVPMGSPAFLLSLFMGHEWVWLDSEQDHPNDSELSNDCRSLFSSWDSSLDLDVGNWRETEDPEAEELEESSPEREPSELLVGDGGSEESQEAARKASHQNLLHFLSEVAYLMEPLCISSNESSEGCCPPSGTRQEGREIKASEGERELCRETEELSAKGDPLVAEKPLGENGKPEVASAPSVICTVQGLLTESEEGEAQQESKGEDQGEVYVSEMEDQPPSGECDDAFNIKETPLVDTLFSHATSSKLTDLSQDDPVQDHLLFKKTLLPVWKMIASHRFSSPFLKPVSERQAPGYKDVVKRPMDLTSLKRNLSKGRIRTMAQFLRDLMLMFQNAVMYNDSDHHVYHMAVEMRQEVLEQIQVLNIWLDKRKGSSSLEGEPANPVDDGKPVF
Sequence of UniProt Q96F25 (Q96F25 whole entry, looked up): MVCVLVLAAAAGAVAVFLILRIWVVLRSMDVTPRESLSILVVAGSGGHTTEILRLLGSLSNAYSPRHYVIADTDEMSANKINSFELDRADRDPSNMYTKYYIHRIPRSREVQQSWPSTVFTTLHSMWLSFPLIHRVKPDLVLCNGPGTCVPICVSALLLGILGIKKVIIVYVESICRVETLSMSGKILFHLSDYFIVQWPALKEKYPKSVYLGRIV

Compound in the first test: NC(=O)Nc1cc(-c2cccc(F)c2)sc1C(=O)N[C@H]1CCCNC1
The experiment in a line: log2 fold change, soluble protein after heating vs DMSO (PISA); higher = thermal stabilisation; K562 cells, 10 uM, 30 min; active = over 0.2 and 3.5 SD of the protein, either way, in both replicates (recomputed). A digest of the protocol:
(§1)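 Values are thermal stability changes relative to control samples and are taken from duplicates. They are stated as log2 fold changes. Before quantification by TMTpro 16plex LC-MS/MS with equalised channel sums, K562 cells at 2×10^6 cells/mL were treated with 10 μM compound for 30 min, heated in aliquots for 3 min across 48°C-58°C, pooled, extracted in PBS with 0.5% NP-40 at 4°C, and centrifuged at 21,000xg for 90 min to give the soluble supernatant.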
Consider ACSL6 isoform 1 (UniProt Q9UKU0), for which the log2 fold change was 0.061.
The same measure, in the same setting: the same measure for BRD8 isoform 2 (UniProt Q9H0E9): -0.016; for ABCA4 (UniProt P78363): 0.007.
Same read-out and setting: the same measure for ATXN7L3 isoform 2 (UniProt Q14CW9): 0.182; for BRIP1 (UniProt Q9BX63): 0.139.
On the same count and under the same terms, with AGAP3 isoform 4 (UniProt Q96P47) the figure was 0.034.
With AUNIP isoform 2 (UniProt Q9H7T9), the log2 fold change was -0.194.
As to AKNA (UniProt Q7Z591), the log2 fold change was -0.069.
Same read-out and setting: the same measure for ALDH2 isoform 2 (UniProt P05091): -0.345.
For the target ARFIP1 isoform 2 (UniProt P53367), the log2 fold change was 0.11.
Same read-out and setting: with BAIAP2 isoform 4 (UniProt Q9UQB8) the figure was 0.019; with AASDH (UniProt Q4L235), -0.044; with ARRDC1 (UniProt Q8N5I2), 0.013.
On the same count and under the same terms, the same measure for AIF1 (UniProt P55008): 0.04.
Same read-out and setting: with ADAM15 (UniProt Q13444) the figure was -0.023; with ADD2 isoform 9 (UniProt P35612), 0; with BRAF (UniProt P15056), -0.102.
ABCA3 (UniProt Q99758): the log2 fold change is 0.021.
Same read-out and setting: with AZI2 (UniProt Q9H6S1) the figure was -0.094.
Regarding ADPRH (UniProt P54922), the log2 fold change is 0.015.
Regarding BRD2 isoform 2 (UniProt P25440), the log2 fold change is -0.01.

Compound in the next test: NC(=O)c1cnc(N[C@@H]2CCCC[C@@H]2N)nc1Nc1cccc(-n2nccn2)c1
The description is as above. Summed up:
as §1
As for BRMS1 (UniProt Q9HCU9), the log2 fold change was 0.15.
Same read-out and setting: the same measure for BRD8 isoform 2 (UniProt Q9H0E9): -0.205; for ABCA4 (UniProt P78363): -0.092; for AARSD1 (UniProt Q9BTE6): -0.066.
Take ATXN7L3 isoform 2 (UniProt Q14CW9): the log2 fold change was 0.033.
Take ARMC8 isoform 6 (UniProt Q8IUR7): the log2 fold change was -0.023.
Still for that read-out and setting: with ARL4A (UniProt P40617) the figure was -0.276; with ARHGAP25 isoform 4 (UniProt P42331), 0.068.
Still for that read-out and setting: the same measure for BRIP1 (UniProt Q9BX63): -0.139.
For the target BSCL2 isoform 4 (UniProt Q96G97), the log2 fold change was -0.197.
On to AGAP3 isoform 4 (UniProt Q96P47), for which the log2 fold change was -0.128.
Consider AUNIP isoform 2 (UniProt Q9H7T9), for which the log2 fold change is -0.037.
As to AUH (UniProt Q13825), the log2 fold change was 0.011.
Still for that read-out and setting: the same measure for ALDH2 isoform 2 (UniProt P05091): -0.389; for ABHD11 (UniProt Q8NFV4): -0.089.
Consider BRAF, A0A2R8Y8E0, for which the log2 fold change was 0.214.
The same measure, in the same setting: the same measure for AIF1 (UniProt P55008): 0.004.
As for ADAM15 (UniProt Q13444), the log2 fold change is 0.034.
On the same count and under the same terms, the same measure for ATXN3 isoform 1 (UniProt P54252): -0.256; for BRAF (UniProt P15056): -0.079; for ABCA3 (UniProt Q99758): -0.001.
Turning to ALG14 (UniProt Q96F25), the log2 fold change is 0.018.
For the target BRD2 isoform 2 (UniProt P25440), the log2 fold change was -0.209.

Compound in another test: NC1(c2ccc(-c3nc4ccn5c(=O)[nH]nc5c4cc3-c3ccccc3)cc2)CCC1
Described as above. Summed up:
as §1
In the case of BRMS1 (UniProt Q9HCU9), the log2 fold change was 0.121.
As to ACSL6 isoform 1 (UniProt Q9UKU0), the log2 fold change is -0.152.
Still for that read-out and setting: with ABCA4 (UniProt P78363) the figure was 0.061; with AARSD1 (UniProt Q9BTE6), -0.048.
For the target ATXN7L3 isoform 2 (UniProt Q14CW9), the log2 fold change was 0.207.
The same measure, in the same setting: with ARL4A (UniProt P40617) the figure was -0.117; with ARHGAP25 isoform 4 (UniProt P42331), -0.181; with BSCL2 isoform 4 (UniProt Q96G97), -0.013.
The same measure, in the same setting: with AGAP3 isoform 4 (UniProt Q96P47) the figure was -0.001; with AUH (UniProt Q13825), -0.023.
On the same count and under the same terms, the same measure for BAP18 isoform 3 (UniProt Q8IXM2): -0.042; for ARFIP1 isoform 2 (UniProt P53367): -0.147.
For the target ABHD11 (UniProt Q8NFV4), the log2 fold change was -0.139.
AASDH (UniProt Q4L235): the log2 fold change is -0.12.
Same read-out and setting: the same measure for ARRDC1 (UniProt Q8N5I2): -0.06.
On the same count and under the same terms, with BRAF, A0A2R8Y8E0 the figure was -0.31; with ADD2 isoform 9 (UniProt P35612), -1.2 (active).
Same read-out and setting: with ATXN3 isoform 1 (UniProt P54252) the figure was -0.137; with ALG14 (UniProt Q96F25), -0.118.
Turning to ADPRH (UniProt P54922), the log2 fold change was -0.178.

Compound in the next test: NCC(=O)Nc1ccc(-n2nc(C(F)(F)F)cc2-c2ccc3c(ccc4ccccc43)c2)cc1
The test is described as above. A digest of the protocol: as §1
For ACSL6 isoform 1 (UniProt Q9UKU0), the log2 fold change is -0.174.
For BRD8 isoform 2 (UniProt Q9H0E9), the log2 fold change was -0.13.
For ARMC8 isoform 6 (UniProt Q8IUR7), the log2 fold change was 0.025.
The same measure, in the same setting: the same measure for ARHGAP25 isoform 4 (UniProt P42331): -0.127; for BRIP1 (UniProt Q9BX63): -0.099; for BSCL2 isoform 4 (UniProt Q96G97): 0.007.
Take AUNIP isoform 2 (UniProt Q9H7T9): the log2 fold change is 0.073.
Same read-out and setting: the same measure for AUH (UniProt Q13825): 0.103; for ACTR3B (UniProt Q9P1U1): -0.217.
Consider ALDH2 isoform 2 (UniProt P05091), for which the log2 fold change was -0.351.
Same read-out and setting: the same measure for ANGEL1 (UniProt Q9UNK9): -0.004; for ABHD11 (UniProt Q8NFV4): 0.016.
Same read-out and setting: the same measure for AASDH (UniProt Q4L235): -0.166; for ARRDC1 (UniProt Q8N5I2): 0.057; for AIF1 (UniProt P55008): 0.021.
Still for that read-out and setting: the same measure for ADAM15 (UniProt Q13444): -0.024.
Take ATXN3 isoform 1 (UniProt P54252): the log2 fold change was -0.019.
On the same count and under the same terms, with BRAF (UniProt P15056) the figure was -0.046.
Still for that read-out and setting: the same measure for ABCA3 (UniProt Q99758): -0.196.
The same measure, in the same setting: with ALG14 (UniProt Q96F25) the figure was -0.081; with AZI2 (UniProt Q9H6S1), -0.152.
In the case of ADPRH (UniProt P54922), the log2 fold change was -0.623 (active).
As to BRD2 isoform 2 (UniProt P25440), the log2 fold change is -0.112.
